# Laboratory results from ChEMBL document CHEMBL3988442, “University of Dundee, Small-Polar-MMV Screening Library” (2021).
# Out of some 48,000 compounds screened, about 13,000 (27%) showed an effect of 50% or more. The list shows a part of the results.
# Test system: Wolbachia pipientis
# Test: Anti-Wolbachia Cell-Based Screen
# Format: functional
# Set-up: scale not given: in the data most compounds retested in dose-response had high values
# Conditions: 5 µM
row,SMILES,Percent Effect [%]
1,CC(C)CN1CCN(Cc2nc3ccccc3[nH]2)[C@H]2CS(=O)(=O)C[C@H]21,-2.653
2,CSc1ccsc1C(=O)NS(=O)(=O)c1cnn(C)c1,-33.43
3,CS(=O)(=O)c1ccc(CN2CCCC3(C2)C(=O)Nc2ccccc23)cc1 (stereo not given),12.45
4,CC(C)N1CCC(CC(=O)NCCc2cc(O)ncn2)CC1,-16.23
5,O=C(c1ccncc1)N1CC[C@@H](O)[C@@H](O)[C@H](N2CCC(F)(F)CC2)C1,113.1
6,CN(C(=O)c1cccn1C)C1CCC(NC(=O)OC(C)(C)C)CC1 (stereo not given),-22.93
7,COCc1csc(NC(=O)NCc2ncccc2C)n1,-7.53
8,CN1CC(c2ccccc2)C2(CCN(C(=O)c3cccn3C)CC2)C1=O (stereo not given),-2.229
9,CN1CCOC(CN(C(=O)CC2CCCC2)c2nccs2)C1 (stereo not given),-0.02384
10,COc1ccc(C(=O)N2CCC(Nc3cccnn3)CC2)c(OC)c1,-3.344
11,COCC(C)NCc1nc(-c2ccc(C)cc2)c(-c2ccccn2)[nH]1 (stereo not given),22.14
12,COCCNC(=O)C1CCCN1S(=O)(=O)c1sc(=O)[nH]c1C (stereo not given),-10.99
13,CN(C)Cc1nc(C(C)(C)NC(=O)C2CC(=O)N(CC3CC3)C2)no1 (stereo not given),-8.829
14,CNC(=O)N1C[C@H]2CC[C@@]3(N=C(c4ccccc4)NC3=O)[C@H]2C1,-7.438
15,c1cnnc(N2CCCC2CNCc2nc3ccccc3o2)c1 (stereo not given),8.977
16,CCOc1ccccc1CCN1Cc2ncccc2C1=O,5.291
17,Cc1cn2c(n1)CCC(NC(=O)c1ccc(OCC3CC3)nc1)C2 (stereo not given),-16.45
18,CCCc1cc(C(=O)N(CC)Cc2ccncc2)[nH]n1,-8.767
19,Cc1ccc(N2CCc3ncnc(C)c3CC2)nn1,98.11
20,CSc1nnc(CNC(=O)Nc2ccccc2Br)n1C,152.8
21,CC(=O)N1CC[C@H](c2nc3cc(F)ccc3o2)C1,5.323
22,COc1ccnc(N2CCC3(CCCN(CC4CC4)C3=O)C2)n1 (stereo not given),-5.296
23,O=C(O)C(F)(F)F.O=C(O)C(F)(F)F.c1ccc(OCc2n[nH]c3c2CN(CC2CC2)C3)nc1,5.634
24,O=C(NCc1nnc2n1CCCCC2)N(Cc1ccncc1)C1CC1,-19.08

row,SMILES,Percent Effect [%]
1,O=C1N(Cc2cccc(F)c2)CCC12CCCN(c1ncc(F)cn1)C2 (stereo not given),102
2,CCC(Oc1ccc(N(C)S(C)(=O)=O)cc1)C(N)=O (stereo not given),16.67
3,Cc1cnn(C2CCCN(C(=O)CCc3cscn3)C2)c1 (stereo not given),115.3
4,O=C(CS(=O)(=O)C1CCCC1)NC1CCCc2cc(OC(F)F)ccc21 (stereo not given),-7.219
5,N#Cc1cccnc1NCc1ccc(S(=O)(=O)NCC2CCCO2)cc1 (stereo not given),8.527
6,Cc1c[nH]cc1C(=O)N1CCN(Cc2nc(C(C)C)no2)CC1,-4.204
7,CN(C)C1CCCN(C(=O)c2ccc3sc4c(c3c2)CCNC4=O)CC1 (stereo not given),-3.9
8,Cn1ncc2c(=O)[nH]c(CN(Cc3ccco3)C3CCCC3)nc21,8.263
9,O=C(Nc1ccccc1Oc1cccc(F)c1)C1CCS(=O)(=O)C1 (stereo not given),17.61
10,Cc1nc(CN(C)C2CCN(Cc3sc(C)nc3C)C2)no1 (stereo not given),-5.233
11,CCOc1cccc(C2CC(=O)NCc3nc(N(C)C)sc32)c1 (stereo not given),5.085
12,COCC(C)(CCO)NC(=O)Nc1cccc(F)c1C (stereo not given),-3.176
13,COc1ccc(C(CO)NC(=O)Nc2cccc(C#N)c2)cc1 (stereo not given),-8.791
14,CN1CCC(N2CCOC[C@H](OCC(=O)N(C)C)C2)CC1,-7.154
15,CC(NC(=O)NC1CCN(Cc2ccccc2)CC1)c1nncn1C (stereo not given),-0.6608
16,COc1ccc(CCN2CCC(N3CCN(C)C3=O)CC2)cc1,-2.52
17,CCC(C)c1ccc(NC(=O)C2CCN(C(=O)COC)CC2)cc1 (stereo not given),-13.47
18,Cc1cc(NC(=O)NCc2cccnc2OC(C)C)n(C)n1,8.95
19,Cc1ccc(-c2nnc(NC(=O)c3ccn(C)c(=O)c3)[nH]2)s1,1.444
20,COc1ccc(C2CCN(CCCC#N)CC2)cc1,4.999
21,CCCc1nnnn1CC(=O)NCc1cccc(C)c1,98.23
22,O=C(c1cc(Br)ccc1-n1cnnn1)N1CCCC1,113.6
23,CC(=O)N1CCC(c2nccnc2CNC(=O)c2cc[nH]n2)CC1,109.1
24,CCn1nc(C)c(CNC(=O)C2COc3ccccc3C2)c1C (stereo not given),-10.56

row,SMILES,Percent Effect [%]
1,COCCN1CCCC1c1nccnc1Nc1nccs1 (stereo not given),95.24
2,O=C(Nc1ccnc(OC2CCOC2)c1)c1ccccc1Cl (stereo not given),70.82
3,CC(NC(=O)NC1CCN(Cc2ccncc2)CC1)c1cccc(F)c1 (stereo not given),10.76
4,CS(=O)(=O)Cc1ccc(NC(=O)Cc2cccnc2)cc1F,17.36
5,Cc1cc(C)c(CNC(=O)NCCNc2ccccn2)c(=O)[nH]1,9.095
6,CCN(CC)C(=O)c1ccc(CNc2cncc(-n3cccn3)n2)cc1,118.2
7,CNC(=O)[C@@H]1[C@@H](c2ccccc2)CN2CCN(Cc3ccco3)C[C@H]12,101.4
8,CSC(C)C(=O)NCCCc1cc(N)n(-c2ccccc2)n1 (stereo not given),6.591
9,CNc1cccc(C2CCCN(C(=O)c3cncs3)C2)n1 (stereo not given),121.7
10,COc1ccc(-c2cc(C(=O)Nc3nc[nH]n3)[nH]n2)cc1,117.7
11,Cc1cc(-c2nn(C)c(Cl)c2CN2Cc3ccccc3C(O)C2)no1 (stereo not given),9.326
12,COc1cc(CN2CCC(NC(=O)c3cccn3C)C2)cc(OC)c1 (stereo not given),-4.957
13,COc1cc(N2CCN(Cc3ccsc3)C(CCO)C2)nc(N)n1 (stereo not given),10.71
14,Cc1cc(-n2cnnn2)n2ncnc2n1,118.9
15,COCC(=O)N1CCC(c2noc3nc(C)cc(C(F)(F)F)c23)CC1,-9.714
16,CCCN(CC(=O)NC)C(=O)c1ccc(-c2nc(C)cs2)cc1,92.57
17,CN1CCN(C2CCN(CCOc3ccc(F)cc3)CC2)C1=O,-2.232
18,CCn1ncc(C(=O)N2CCCN(CCCc3ccccc3)CC2)c1C,5.21
19,Cc1cc(CSc2nc(=O)ccn2C(C)C)no1,-4.933
20,Cn1cccc1C(=O)N1CCN(Cc2cccnc2)c2ncccc2C1.O=C(O)C(F)(F)F.O=C(O)C(F)(F)F,51.12
21,CCCNC(=O)c1cc2c(s1)CCN2C(=O)c1ccccc1,88.89
22,CC(=O)c1cc(CN2C[C@H]3CC[C@@H]2CN(S(=O)(=O)N(C)C)C3)cs1,-15.69
23,OCC1CCCCN1CCCNCc1cc(O)c2cc(F)ccc2n1 (stereo not given),13.42
24,CCN1CC2(CC1=O)CN(C(=O)COC)CCN(S(C)(=O)=O)C2 (stereo not given),-10.66

row,SMILES,Percent Effect [%]
1,NC(=O)CCn1ccc(NC(=O)C2(c3ccc(F)cc3)CCC2)n1,-29.44
2,Cc1cnn(CCC(=O)N2CCCN(c3ccccc3C#N)CC2)c1,106.5
3,CN(CC(=O)N1CCCC1)C(=O)c1ccccc1F,15.74
4,Cc1cccnc1CN(C)C(C(=O)O)c1ccc(-c2ccn[nH]2)cc1 (stereo not given),-12.44
5,NC(=O)C(Nc1cccc(CO)c1)c1ccc(Br)cc1 (stereo not given),-1.327
6,CN(C)c1ncccc1CNS(=O)(=O)c1c(F)cccc1F,108
7,Cc1nc(CN2CCOC(CNc3cccnn3)C2)oc1C (stereo not given),3.025
8,CC(=O)NCc1noc2c1CN(CCN1CCCC1)CC2.O=C(O)C(F)(F)F.O=C(O)C(F)(F)F,-16.49
9,COc1ccc2nnc(CCCC(=O)NCCC3=CCCCC3)n2n1,8.382
10,O=C(NCc1cccnc1OCC(F)(F)F)N1CCOCC1,-14.27
11,CCOC(=O)C1(Cc2ccc(Cl)cc2)CCN(Cc2ncc[nH]2)CC1,-10.72
12,CCCN(CC1COc2ccccc2O1)C(=O)CCN1C(=O)CCC1=O (stereo not given),23.62
13,O=c1[nH]c2cc(S(=O)(=O)N3CCC(c4ccsc4)CC3)ccc2o1,12.73
14,CC(CNC(=O)c1ccc(=O)[nH]n1)N1CCc2ccccc21 (stereo not given),114.6
15,CCCn1ncc(C(=O)N(C)Cc2cc(C3CC3)[nH]n2)c1C,103.9
16,Cc1nn(C)c(Cl)c1C1CCCN1C(=O)c1cc(C2CC2)on1 (stereo not given),102.8
17,Fc1cnc(N2CC[C@@H]3O[C@H](COCc4ccccn4)CC[C@@H]32)nc1.O=C(O)C(F)(F)F.O=C(O)C(F)(F)F,-8.752
18,COC1COC2(CCN(Cc3ccccc3Cl)CC2)C1.O=C(O)C(F)(F)F (stereo not given),-10.24
19,CCc1n[nH]c(C2CN(Cc3nc(C4CC4)no3)CCO2)n1 (stereo not given),14.51
20,N#Cc1ccccc1CN1CCCC(c2nccn2CC2CCC2)C1 (stereo not given),17.05
21,Cc1ccccc1CNC(=O)C1CCN(Cc2nccn2C)CC1,101.3
22,Fc1ccccc1CC1CCN(Cc2ccccn2)CC1,-1.082
23,CCC(CC)CN1C[C@@H]2OCCN(Cc3cnn(C)c3)[C@@H]2C1,-7.114
